Records with an inconclusive call do not appear. Activity calls are given as the source filed them. Unless noted, calls come from the whole dose curve; as a rule, active = well fitted inhibition curve with a large enough effect; inconclusive = small, poorly fitted or top-dose-only effect; inactive = flat fitted curve, though single readings scatter.
Each compound was assayed against T1, Tyrosine-protein phosphatase non-receptor type substrate 1 (Homo sapiens) + Leukocyte surface antigen CD47 (Homo sapiens) (UniProt P78324+Q08722) (assay: CD47-SIRPalpha protein protein interaction - HTRF assay qHTS validation (AID 1347058; active = well fitted curve in the direction sought with a large enough effect in the signal ratio, not every such curve was filed as active; the % refers to the signal ratio)). Conditions: TR-FRET HTRF CD47-His / biotin-SIRPalpha binding, ratio 665/615; series mostly up to 38.3 µM.
T1 sequence (P78324 whole entry, looked up, the tested form may be a part): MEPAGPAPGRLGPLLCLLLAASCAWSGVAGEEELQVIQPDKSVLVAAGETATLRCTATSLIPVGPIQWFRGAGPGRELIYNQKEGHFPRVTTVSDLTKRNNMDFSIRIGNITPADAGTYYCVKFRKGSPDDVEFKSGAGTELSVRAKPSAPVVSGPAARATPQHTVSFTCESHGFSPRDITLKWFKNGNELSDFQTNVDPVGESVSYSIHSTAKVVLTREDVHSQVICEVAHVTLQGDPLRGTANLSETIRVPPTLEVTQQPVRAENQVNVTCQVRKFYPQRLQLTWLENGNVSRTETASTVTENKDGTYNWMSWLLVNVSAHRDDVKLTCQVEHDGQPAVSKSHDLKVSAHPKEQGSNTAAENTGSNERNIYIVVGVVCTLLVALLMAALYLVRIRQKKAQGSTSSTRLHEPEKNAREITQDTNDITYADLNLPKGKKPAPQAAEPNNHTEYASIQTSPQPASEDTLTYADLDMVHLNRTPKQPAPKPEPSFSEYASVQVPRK
T1 sequence (Q08722 whole entry, looked up, the tested form may be a part): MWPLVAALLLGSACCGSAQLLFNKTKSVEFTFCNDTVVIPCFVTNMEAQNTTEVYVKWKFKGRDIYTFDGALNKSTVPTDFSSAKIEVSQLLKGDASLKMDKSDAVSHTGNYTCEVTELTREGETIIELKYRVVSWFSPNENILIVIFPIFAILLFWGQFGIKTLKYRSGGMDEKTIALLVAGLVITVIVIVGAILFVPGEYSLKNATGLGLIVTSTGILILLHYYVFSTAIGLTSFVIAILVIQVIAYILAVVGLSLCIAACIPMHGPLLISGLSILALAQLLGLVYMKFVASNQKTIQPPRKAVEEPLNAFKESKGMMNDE
In short: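 Soluble extracellular domains (6His-CD47, Avi-tag-biotinylated SIRPalpha) in PBS pH 7.4 with 0.05% IGEPAL CA-630. Compounds were preincubated 30 min at RT with CD47 and anti-His-Eu, then SIRPalpha and SAV-XL665 were added. TR-FRET 665/615 ratio.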

Compound	outcome
NC(=O)c1cnccn1	inactive
CCn1cc(C(=O)O)c(=O)c2cc(F)c(N3CCNC(C)C3)c(F)c21 (stereo not given)	inactive
NS(=O)(=O)c1cc2c(cc1Cl)NC=NS2(=O)=O	inactive
O=C(O)COCCN1CCN(C(c2ccccc2)c2ccc(Cl)cc2)CC1 (stereo not given)	inactive
CCOC(=O)C1=C[C@]2(CC)CCCN3CCc4c(n1c1ccccc41)[C@@H]32	inactive
CCC(C)N(C)C(=O)c1cc2ccccc2c(-c2ccccc2Cl)n1 (stereo not given)	inactive
OC(CCN1CCCCC1)(c1ccccc1)C1CC2C=CC1C2 (stereo not given)	inactive
OC(CN1CCC(Cc2ccc(F)cc2)CC1)c1ccc(Cl)cc1 (stereo not given)	inactive
Cc1ccccc1C(OCCN(C)C)c1ccccc1 (stereo not given)	inactive
O=NN(CCCl)C(=O)NCCCl	inactive
Cc1[nH]c(=O)c(C#N)cc1-c1ccc2nccn2c1	inactive
CC(C)NCC(O)COc1ccc(COCCOC(C)C)cc1 (stereo not given)	inactive
Nc1ccc(S(=O)(=O)Nc2ccnn2-c2ccccc2)cc1	inactive
CC(C)(Sc1ccc(CCN(CCCCC2CCCCC2)C(=O)NC2CCCCC2)cc1)C(=O)O	inactive
Nc1nc2c(ncn2COCCO)c(=O)[nH]1	inactive
CC(=O)Oc1ccccc1C(=O)O	inactive
c1ccc([C@H]2CN3CCSC3=N2)cc1	inactive
O=C1CCC(N2C(=O)c3ccccc3C2=O)C(=O)N1 (stereo not given)	inactive

Compound	outcome
Nc1nc2ccc(OC(F)(F)F)cc2s1	inactive
CC(C[N+](C)(C)C)OC(N)=O (stereo not given)	inactive
CCOC(=O)N1CCC(=C2c3ccc(Cl)cc3CCc3cccnc32)CC1	inactive
Cc1cnc(NC(=O)C2=C(O)c3ccccc3S(=O)(=O)N2C)s1	inactive
Oc1ccc(C2CNCCc3c2cc(O)c(O)c3Cl)cc1 (stereo not given)	inactive
C1COC(NC(C2CC2)C2CC2)=N1	inactive
Clc1cccc(Cl)c1NC1=NCCN1	inactive
CC(C)C[C@H](NC(=O)[C@@H](O)[C@H](N)Cc1ccccc1)C(=O)O	inactive
O=C1CCc2cc(OCCCCc3nnnn3C3CCCCC3)ccc2N1	inactive
N[C@@H]1CONC1=O	inactive
O=c1n(CCCN2CCN(c3cccc(Cl)c3)CC2)nc2ccccn12	inactive
O=c1[nH]cnc2[nH]ncc12	inactive
CNC[C@H](O)c1cccc(O)c1	inactive
NCCCC(N)(C(=O)O)C(F)F (stereo not given)	inactive
CCCC(CCC)C(=O)O	inactive
Cc1cn[nH]c1	inactive
CC(C)(C)NCC(O)c1ccc(O)c(CO)c1 (stereo not given)	inactive

Each compound was assayed against T1, Tyrosine-protein phosphatase non-receptor type substrate 1 (Homo sapiens) + Leukocyte surface antigen CD47 (Homo sapiens) (assay: CD47-SIRPalpha protein protein interaction - Alpha assay qHTS validation (AID 1347059;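 note: bead proximity luminescence from CD47 binding SIRPalpha after compound preincubation with SIRPalpha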)). Conditions: AlphaScreen CD47-His/biotin-SIRPalpha binding, LOPAC; series mostly up to 38.3 µM.
In short: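 AlphaScreen signal between CD47-His (12.5 nM) and biotin-SIRPalpha (25 nM) soluble extracellular domains, bead-captured via Ni-NTA and streptavidin. Compounds, in 7-point titrations, met SIRPalpha 30 min before CD47; PBS pH 7.4 with 0.05% IGEPAL.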

Compound	outcome
NC(=O)c1cnccn1	inactive
CCn1cc(C(=O)O)c(=O)c2cc(F)c(N3CCNC(C)C3)c(F)c21 (stereo not given)	inactive
NS(=O)(=O)c1cc2c(cc1Cl)NC=NS2(=O)=O	inactive
O=C(O)COCCN1CCN(C(c2ccccc2)c2ccc(Cl)cc2)CC1 (stereo not given)	inactive
CCOC(=O)C1=C[C@]2(CC)CCCN3CCc4c(n1c1ccccc41)[C@@H]32	inactive
CCC(C)N(C)C(=O)c1cc2ccccc2c(-c2ccccc2Cl)n1 (stereo not given)	inactive
OC(CCN1CCCCC1)(c1ccccc1)C1CC2C=CC1C2 (stereo not given)	inactive
OC(CN1CCC(Cc2ccc(F)cc2)CC1)c1ccc(Cl)cc1 (stereo not given)	inactive
Cc1ccccc1C(OCCN(C)C)c1ccccc1 (stereo not given)	inactive
O=NN(CCCl)C(=O)NCCCl	inactive
Cc1[nH]c(=O)c(C#N)cc1-c1ccc2nccn2c1	inactive
CC(C)NCC(O)COc1ccc(COCCOC(C)C)cc1 (stereo not given)	inactive
Nc1ccc(S(=O)(=O)Nc2ccnn2-c2ccccc2)cc1	inactive
CC(C)(Sc1ccc(CCN(CCCCC2CCCCC2)C(=O)NC2CCCCC2)cc1)C(=O)O	inactive
Nc1nc2c(ncn2COCCO)c(=O)[nH]1	inactive
CC(=O)Oc1ccccc1C(=O)O	inactive
c1ccc([C@H]2CN3CCSC3=N2)cc1	inactive
O=C1CCC(N2C(=O)c3ccccc3C2=O)C(=O)N1 (stereo not given)	inactive

Compound	outcome
Nc1nc2ccc(OC(F)(F)F)cc2s1	inactive
CC(C[N+](C)(C)C)OC(N)=O (stereo not given)	inactive
CCOC(=O)N1CCC(=C2c3ccc(Cl)cc3CCc3cccnc32)CC1	inactive
Cc1cnc(NC(=O)C2=C(O)c3ccccc3S(=O)(=O)N2C)s1	inactive
Oc1ccc(C2CNCCc3c2cc(O)c(O)c3Cl)cc1 (stereo not given)	inactive
C1COC(NC(C2CC2)C2CC2)=N1	inactive
Clc1cccc(Cl)c1NC1=NCCN1	inactive
CC(C)C[C@H](NC(=O)[C@@H](O)[C@H](N)Cc1ccccc1)C(=O)O	inactive
O=C1CCc2cc(OCCCCc3nnnn3C3CCCCC3)ccc2N1	inactive
N[C@@H]1CONC1=O	inactive
O=c1n(CCCN2CCN(c3cccc(Cl)c3)CC2)nc2ccccn12	inactive
O=c1[nH]cnc2[nH]ncc12	inactive
CNC[C@H](O)c1cccc(O)c1	inactive
NCCCC(N)(C(=O)O)C(F)F (stereo not given)	inactive
CCCC(CCC)C(=O)O	inactive
Cc1cn[nH]c1	inactive
CC(C)(C)NCC(O)c1ccc(O)c(CO)c1 (stereo not given)	inactive
